Reference: the supplement of paper PMC13380429

Test system: Vero E6 infected with SARS-CoV-2
Test: inhibition of SARS-CoV-2 cytopathic effect; higher = more antiviral protection, active = above 15
Conditions: 48 h

Measured: inhibition of SARS-CoV-2 cytopathic effect

C[n+]1ccccc1C=NO [pralidoxime]
inactive: 1 nM 1.86% | 8.33 nM 0.25% | 100 nM 0.14% | 833.33 nM 0.94% | 10000 nM 1.11%

NC(N)=Nc1nc(CSCCN/C=N/S(=O)(=O)c2ccc(Br)cc2)cs1 [ebrotidine]
inactive: 1 nM -0.49% | 8.33 nM 1.21% | 100 nM 5.48% | 833.33 nM -0.19% | 10000 nM -2.58%

O=C(O)CCc1ccc(NCc2cccc(Oc3ccccc3)c2)cc1
inactive: 1 nM 1.33% | 8.33 nM -1.1% | 100 nM -1.51% | 833.33 nM -0.16% | 10000 nM -0.27%

O=C(NC[C@H]1CN(c2ccc(N3CCOCC3=O)cc2)C(=O)O1)c1ccc(Cl)s1 [Rivaroxaban (Xarelto)]
inactive: 1 nM 1.99% | 8.33 nM 1.35% | 100 nM 3.46% | 833.33 nM 1.51% | 10000 nM 3.09%

c1ccc(-c2oc3ncnc(NC[C@@H]4CCCO4)c3c2-c2ccccc2)cc1
inactive: 1 nM 0.95% | 8.33 nM 0.57% | 100 nM 0% | 833.33 nM 0.71% | 10000 nM 1.78%

Cc1ccsc1/C=C/C1=NCCCN1C [morantel]
inactive: 1 nM -0.99% | 8.33 nM -3.26% | 100 nM -2.09% | 833.33 nM -5.69% | 10000 nM -0.33%

O=C(/C=C/c1c(C(=O)O)[nH]c2cc(Cl)cc(Cl)c12)Nc1ccccc1 [gavestinel]
inactive: 1 nM -3.94% | 8.33 nM -3.2% | 100 nM -2.69% | 833.33 nM -2.17% | 10000 nM -3.95%

C[n+]1cccc(C(=O)[O-])c1 [trigonelline]
inactive: 1 nM 5.14% | 8.33 nM 3.85% | 100 nM 1.81% | 833.33 nM 1.44% | 10000 nM 0.82%

O=[N+]([O-])c1ncc[nH]1 [azomycin-(2-nitroimidazole)]
inactive: 1 nM 1.8% | 8.33 nM 1.77% | 100 nM 0.86% | 833.33 nM 2.21% | 10000 nM -0.1%

C=CC(=O)N1CCC(Oc2cc3c(Nc4ccc(Cl)c(Cl)c4F)ncnc3cc2OC)CC1 [poziotinib]
inactive: 1 nM -7.08% | 8.33 nM -14.9% | 100 nM -15.1% | 833.33 nM -17.3% | 10000 nM -15.7%

CCOC(=O)NNc1nncc2ccccc12 [todralazine]
inactive: 1 nM 2.18% | 8.33 nM 1.04% | 100 nM 0.33% | 833.33 nM 0.99% | 10000 nM -0.55%

CCCC(=O)C1CCN(c2ncnc3c2CN(C(=O)c2ccc(-c4ccccc4)cc2)CC3)CC1
inactive: 1 nM -1.91% | 8.33 nM -1.68% | 100 nM 2.34% | 833.33 nM -0.3% | 10000 nM -1.38%

CCC(=O)NC[C@@H]1C[C@H]1c1cccc2c1CCO2 [tasimelteon]
inactive: 1 nM -0.84% | 8.33 nM 1.68% | 100 nM -0.1% | 833.33 nM 0.64% | 10000 nM -1.54%

O=C(NCC1(N2CCN(c3ccccc3)CC2)CCOCC1)c1cccnc1Sc1ccccc1
inactive: 1 nM -0.72% | 8.33 nM 1.47% | 100 nM 1% | 833.33 nM -2.18% | 10000 nM 0.86%

Cc1ccc(-c2ccc(F)cc2COc2ccc(CCC(=O)O)cc2)cc1
inactive: 1 nM -2.64% | 8.33 nM 0.79% | 100 nM -1.34% | 833.33 nM 0.38% | 10000 nM -1.53%

CCC(=O)NC1CCc2cccc(OC)c2C1 (stereo not given)
inactive: 1 nM 0.92% | 8.33 nM 1.4% | 100 nM 2.16% | 833.33 nM 7.57% | 10000 nM 4.57%

CC[C@H](NC(=O)c1c(C)c(-c2ccccc2)nc2ccccc12)c1ccccc1
inactive: 1 nM 1.87% | 8.33 nM 4.53% | 100 nM 5.18% | 833.33 nM 3.05% | 10000 nM -2.21%

Cc1cc(C)c(N(Cc2ccccc2)S(=O)(=O)c2ccc(OCCNC(=O)c3cc4ccccc4o3)cc2)c(C(=O)NO)c1
inactive: 1 nM -0.99% | 8.33 nM 0.92% | 100 nM -1.74% | 833.33 nM -1.22% | 10000 nM -6.93%

C#C[C@]1(O)CC[C@H]2[C@@H]3CCC4=C(CCC(=O)C4)[C@H]3CC[C@@]21C [noretynodrel]
inactive: 1 nM 0.57% | 8.33 nM 0.96% | 100 nM 1.22% | 833.33 nM -5.6% | 10000 nM 0.57%
